Screening data (PubChem)
E coli growth-1 – bacterial growth inhibition, counter-screen for AddAB inhibitors. E. coli V3065 growth, OD600 absorbance, 18 h. inhibition, % at 11.9 µM. 330,000 tested, 0.27% active. AID 449728;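 active = inhibition above the campaign's mean inhibition across all tested compounds plus 3 SD, cut at about 9.9% in these data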;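 note: uninfected addAB+ strain grown without phage in ampicillin broth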
AddAB inh – less growth of phage-infected E. coli with AddAB | E. coli expressing H. pylori AddAB, absorbance growth | inhibition, % at 11.9 µM | 330,000 tested, 0.29% active; in the data active = inhibition above about 12%
phage Ecoli inh – E. coli growth loss with phage present; 360,000 tested, 0.26% active; inhibition, % at 11.9 µM; AID 651602; growth absorbance; in the data active = inhibition above about 11%
E coli growth-2 – blocks Escherichia coli growth; OD600, 23 h; hits give low values; AID 1053175; OD600 absorbance (no concentration beside the values); 330,000 tested, 0.21% active;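 active = OD600 absorbance below the run mean of sample wells minus 3.6 SD, in any replicate, cut at about 0.56 in these data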
Tat transport – blocks Tat-dependent protein export in E. coli. AID 488895. inhibition, % at 10 µM. E. coli MC4100 TorA-mCherry Tat export, fluorescence. 340,000 tested, 0.036% active;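 active = mean replicate inhibition at least 50% and at least half of replicates individually reaching 50%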;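 note: exported cargo escapes ClpAP degradation while cytoplasmic cargo is degraded and loses fluorescence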
RecBCD conf – confirmation: growth loss of phage-infected RecBCD+ E. coli (RecBCD inhibitor screen) | shares compounds with phage Ecoli inh | E. coli V66 + T4 2- phage, growth OD | inhibition, % at 11.9 µM | 890 tested, 45% active | AID 651982;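 active = mean inhibition over triplicates exceeding the hit threshold derived in the original primary screen, cut at about 11% in these data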
Ecoli viability – counter-screen for RecBCD inhibitors: inhibitors of bacterial viability. 890 tested, 29% active. E. coli viability, absorbance (OD) growth. shares compounds with phage Ecoli inh. inhibition, % at 11.9 µM. AID 651983; in the data active = inhibition above about 20%;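 note: E. coli strain V66 grown with compound alone and no phage infection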
AddAB phage OD – growth loss of phage-infected AddAB E. coli, RecBCD counter-screen. shares compounds with phage Ecoli inh. E. coli expressing H. pylori AddAB + T4 phage, OD growth; gene 2 mutant T4, recBCD-deleted host. inhibition, % at 11.9 µM. 890 tested, 45% active. AID 651984;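 active = mean inhibition above the solvent-only control wells' mean plus 3 SD, cut at about 22% in these data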;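 note: higher means less bacterial growth from phage killing when AddAB is blocked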
Large screens that a line does not name were inactive (follow-up assays come after a bar, where shown). Most compounds without a hit are left out; they make up all but 0.5% or so of the library.

O=C(Nc1ccccc1-c1nnn(CC(=O)N2CCOCC2)n1)c1ccc(F)cc1	phage Ecoli inh 11.4 | RecBCD conf inactive | Ecoli viability inactive | AddAB phage OD inactive
Cc1ccc(CC(NC(=O)c2ccccc2)C(=O)NC(Cc2ccccc2)C(=O)O)cc1 (stereo not drawn)	none
CC(=O)c1ccc(-n2nncc2C(C)(C)C)cc1	none
NCC[C@H](O)C(=O)N[C@@H]1C[C@H](N)[C@@H](O[C@H]2O[C@H](CN)[C@@H](O)[C@H](O)[C@H]2O)[C@H](O)[C@H]1O[C@H]1O[C@H](CO)[C@@H](O)[C@H](N)[C@H]1O	phage Ecoli inh 100, Tat transport 126 (no result: E coli growth-1, AddAB inh, E coli growth-2) | RecBCD conf 100 | Ecoli viability 100 | AddAB phage OD 101
C#CCOCCOCCOCCNc1nc(N2CCOCC2)nc(N2CCN(C(=O)C(C(C)CC)n3cc(CCCCN)nn3)CC2)n1 (stereo not drawn)	none (no result: E coli growth-1, AddAB inh, phage Ecoli inh, Tat transport)
COc1ccc(C(=O)NC(=S)NNC(=O)c2ccco2)cc1	none
O=c1[nH]cnc2c1ncn2C1CCC(CO)O1 (stereo not drawn)	phage Ecoli inh 87 (no result: E coli growth-1, AddAB inh, E coli growth-2, Tat transport) | RecBCD conf 74 | Ecoli viability 90 | AddAB phage OD 98
Cc1ccc(C(C)C)cc1OCC(=O)NN=Cc1ccc2c(c1)OCCO2	none (no result: E coli growth-1, AddAB inh, phage Ecoli inh, Tat transport)
CCCCCCC(=O)O	none
Oc1ccc(C=NNC(=S)Nc2cccnc2)cc1	none (no result: E coli growth-1, AddAB inh, phage Ecoli inh, Tat transport)
CC12CCC(C(=O)N(CSC(=S)NN=Cc3ccccc3O)C1=O)C2(C)C (stereo not drawn)	none (no result: E coli growth-1, AddAB inh, phage Ecoli inh, Tat transport)
COc1cc(C=NNC(=O)c2cccc(NC(=O)c3ccccc3C)c2)ccc1O	none (no result: E coli growth-1, AddAB inh, phage Ecoli inh, Tat transport)
CCC1OC(=O)C(C)C(OC2C[C@@](C)(OC)C(O)C(C)O2)C(C)C(O[C@@H]2OC(C)CC(N(C)C)C2O)[C@](C)(O)CC(C)C(=NOCOCCOC)C(C)C(O)[C@]1(C)O (stereo partly drawn)	E coli growth-1 10.0, phage Ecoli inh 11.7 (no result: E coli growth-2) | RecBCD conf inactive | Ecoli viability inactive | AddAB phage OD inactive
CCCC[n+]1ccn(-c2nc3ccccc3nc2[N-]S(=O)(=O)c2cccs2)c1	phage Ecoli inh 97.3 | RecBCD conf inactive | Ecoli viability inactive | AddAB phage OD inactive
CN(C)c1ccc(NC(=O)Cn2cc3c(n2)CCCC3)cc1	phage Ecoli inh 12.8 | RecBCD conf inactive | Ecoli viability inactive | AddAB phage OD inactive
COc1cccc(NC(=O)Nc2nc(SC(C)(C)C)ns2)c1	phage Ecoli inh 12.6 | RecBCD conf inactive | Ecoli viability inactive | AddAB phage OD inactive
CCOC(=O)c1ccc(NC(=O)CSc2nc3ncccc3[nH]2)cc1	phage Ecoli inh 11 | RecBCD conf inactive | Ecoli viability inactive | AddAB phage OD inactive
S=C(NCc1ccc(Cl)cc1Cl)Nc1ccccc1	none
O=C(Nc1ccccn1)C(c1ccccc1)c1ccccc1	phage Ecoli inh 12 (no result: E coli growth-1, AddAB inh, E coli growth-2, Tat transport) | RecBCD conf inactive | Ecoli viability inactive | AddAB phage OD inactive
CC(NC(=O)c1nc[nH]c1C(=O)NCc1ccccc1)C(=O)OCc1ccccc1 (stereo not drawn)	none (no result: E coli growth-1, AddAB inh, phage Ecoli inh, Tat transport)
Cn1cc(S(=O)(=O)N2CCC(C(N)=O)CC2)c(=O)n(C)c1=O	phage Ecoli inh 94.3 | RecBCD conf inactive | Ecoli viability inactive | AddAB phage OD inactive
CCOC(=O)c1sc(N=CN(C)C)c(C(=O)OCC)c1C	none (no result: E coli growth-1, AddAB inh, phage Ecoli inh, Tat transport)
Oc1ccc(C=NNC(=S)Nc2cccnc2)nc1	phage Ecoli inh 21.3 (no result: E coli growth-1, AddAB inh, E coli growth-2) | RecBCD conf 18.7 | Ecoli viability 21.4 | AddAB phage OD 36.2
Cc1ccc(S(=O)(=O)NN=c2sc3ccccc3n2C)cc1	none (no result: E coli growth-1, AddAB inh, phage Ecoli inh, Tat transport)
Cc1ccc(C=NN2CCN(Cc3ccccc3)CC2)s1	none (no result: E coli growth-1, AddAB inh, phage Ecoli inh, Tat transport)
CC(=O)SC1CC(=O)N(c2c(C)cccc2C)C1=O (stereo not drawn)	phage Ecoli inh 12 | RecBCD conf inactive | Ecoli viability inactive | AddAB phage OD inactive
